# Compound activity (PubChem BioAssay)
# PNC inhibitor = perinucleolar compartment assembly inhibition; activity change (PNC), negative = inhibition, % at 10 µM; hit rate 3.1% among 140,000; PC3M PTB-GFP, PNC prevalence imaging, 16 h; hits give low values; AID 2417;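 active means readout at or below -70, meaning at least 70% loss of cells showing the perinucleolar compartment, a nuclear body marking cancer cells; inconclusive means readout between -30 and a set limit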;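 further: plate controls were DMSO wells for no effect and camptothecin positive control wells for full effect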
#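 Compounds are pinned in duplicate onto adhered PC3M cells stably expressing GFP-tagged PTB and incubated 16 h at 37 C. Cells are then fixed, nuclei stained with Hoechst, and PNC-positive cells counted.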
# IMPase cell inh = membrane-permeable compound that blocks inositol monophosphatase | 120,000 tested, under 10 active | CHO-M1 cells, IP1 accumulation, HTRF TR-FRET ratio | P97697 | inhibition (IP1 accumulation), % at 46.1 µM | AID 901; active means well fitted curve in the direction sought with a large enough effect in the signal ratio, not every such curve was filed as active; inconclusive means small, poorly fitted or top-dose-only effect, or a change in a side signal; inactive means no such curve, though single readings can be large or run the other way; the % refers to the signal ratio;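 further: cells stimulated with carbachol in lithium chloride buffer; plate controls were DMSO basal wells for no effect and reference inhibitor wells for full effect; higher means more IMPase inhibition seen as more IP1 and lower FRET ratio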
# Target sequence (P97697 whole entry, looked up): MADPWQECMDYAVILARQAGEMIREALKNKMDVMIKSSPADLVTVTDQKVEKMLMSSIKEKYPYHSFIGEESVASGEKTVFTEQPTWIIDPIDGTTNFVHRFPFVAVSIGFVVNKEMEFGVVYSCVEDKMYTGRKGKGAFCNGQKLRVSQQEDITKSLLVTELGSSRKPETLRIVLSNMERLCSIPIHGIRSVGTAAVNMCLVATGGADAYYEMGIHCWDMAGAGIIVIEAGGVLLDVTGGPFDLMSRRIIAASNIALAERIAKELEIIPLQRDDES
#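 In this qHTS, compounds (final up to 46 uM) act on CHO-M1 cells that are then activated through the M1 receptor with carbachol, in pH 7.4 buffer containing 50 mM LiCl, for 30 min. IP1 accumulation is quantified by the IP-One immunoassay.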
# NPSR antag = antagonists of human neuropeptide S receptor cAMP signaling. CHO-NPSR cells, cAMP TR-FRET, antagonist mode. hit rate 1% among 220,000. Potency, µM (titrated, usually from 38.3 µM), for inactives: top-dose activity change, negative = inhibition, usual class: inhibitors. AID 1461; further: potency means the concentration at half of the fitted maximal effect; nearly all actives have a fitted effect of over 50% in size
# ALDH1A1 block = ALDH1A1 (human) enzyme inhibition. Purified ALDH1A1, NADH fluorescence, propionaldehyde substrate. Potency, µM (highest dose often 75.3 µM), without a hit: at the top dose activity, negative = inhibition, actives largely listed as inhibitors. hit rate 7.3% among 220,000. AID 1030; active means well fitted inhibition curve with a large enough effect, not every such curve was filed as active; inconclusive means small, poorly fitted or top-dose-only effect, or another doubt; inactive means no such curve, though single readings can be large or run the other way;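 further: potency means the concentration at half of the fitted maximal effect; plate controls were no enzyme wells and a reference inhibitor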
# Target sequence (P00352 whole entry, looked up): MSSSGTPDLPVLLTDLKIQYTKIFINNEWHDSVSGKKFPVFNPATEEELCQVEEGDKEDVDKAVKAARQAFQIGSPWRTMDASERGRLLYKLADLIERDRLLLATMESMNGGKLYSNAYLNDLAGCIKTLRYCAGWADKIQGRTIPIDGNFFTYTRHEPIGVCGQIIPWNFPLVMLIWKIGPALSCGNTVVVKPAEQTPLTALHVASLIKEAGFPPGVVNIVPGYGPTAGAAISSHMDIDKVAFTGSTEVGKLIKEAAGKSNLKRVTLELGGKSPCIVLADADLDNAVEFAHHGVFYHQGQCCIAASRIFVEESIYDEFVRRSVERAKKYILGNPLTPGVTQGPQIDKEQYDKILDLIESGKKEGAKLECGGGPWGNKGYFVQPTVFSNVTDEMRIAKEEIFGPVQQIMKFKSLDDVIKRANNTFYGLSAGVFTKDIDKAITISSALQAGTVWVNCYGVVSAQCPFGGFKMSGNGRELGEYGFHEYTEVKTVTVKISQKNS
# HPGD inh = inhibitors of human 15-hydroxyprostaglandin dehydrogenase (HPGD) | P15428 | Potency, µM, inactives show top-dose activity change, negative = inhibition, most hits filed as inhibitors | hit rate 4.3% among 150,000 | AID 894 | purified HPGD, NADH fluorescence kinetic, PGE2 substrate; active means well fitted inhibition curve with a large enough effect, not every such curve was filed as active; inconclusive means small, poorly fitted or top-dose-only effect, or another doubt; inactive means no such curve, though single readings can be large or run the other way; further: potency means the concentration at half of the fitted maximal effect
#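 NADH formation kinetics: reaction with 30 uM PGE2 and 1 mM NAD+ (final), 20 nM enzyme, Tris-HCl pH 8 with Tween 20, after 15 min compound preincubation at room temperature. Fluorescence change, last versus first of five reads.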
# IMPase Li inh = membrane-permeable IMPase blocker, potentiated with lithium; Potency, µM (titrated, usually from 59.4 µM), for the others: at the highest dose activity, negative = IMPase inhibition, usual class: inhibitors; hit rate 0.35% among 210,000; CHO-M1 cells, IP1 TR-FRET (IP-One), carbachol + lithium; AID 1457;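 further: IP1 builds up when IMPase is blocked and the TR-FRET signal falls; potency means the concentration at half of the fitted maximal effect; plate controls were basal vehicle for no effect and high inhibitor control for full effect; nearly all actives have a fitted effect of over 50% in size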
#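 Lithium-sensitised IP1 accumulation assay; M1-expressing CHO cells treated 30 min at 37C with compound. Competitive antibody detection by time-resolved FRET followed a 10 min room-temperature lysis step.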
# * hit, by the source's call; ? = inconclusive; . = no result given; [ ] = dose if it differs, or a comment. The list is not random: actives were taken first. Their share in the collection is about 11%. Unless noted, the call rests on the fitted dose curve; in most records, active means well fitted curve in the direction sought with a large enough effect; inconclusive means small, poorly fitted or top-dose-only effect, or another doubt; inactive means no such curve, though single readings can be large; an effect the other way counts as inactive or inconclusive. Unless noted, on the % scale 0 is the no-effect control and ±100 the full control effect.
SMILES,PNC inhibitor,IMPase cell inh,NPSR antag,ALDH1A1 block,HPGD inh,IMPase Li inh
CCCn1c(-c2cccc([N+](=O)[O-])c2)nc2c1c(=O)[nH]c(=O)n2Cc1ccccc1,-21,7,-25%,-3%,-16%,-2%
COc1ccc(N(CC(=O)NCc2ccccc2)S(C)(=O)=O)cc1,-15,.,4%,-1%,-7%,0%
CCOc1ccc(C(=O)N2CCN(C(=O)c3ccco3)CC2)cc1OCC,25,-1,-5%[46.1 µM],1%,-12%,7%[38.3 µM]
CC(C)c1cc(C(=O)N/N=C/c2cccnc2)cs1,51,.,9%,?,-12%,-2%
O=C(/C(=C/O)N=Nc1ccccc1Cl)c1ccccc1,.,.,-54%,7.9µM*,.,31%
NC(Cc1c[nH]c2ccccc12)C(=O)O (configuration not stated),.,.,.,-13%,-12%,1%
CC(=O)Nc1sc2c(c1C#N)CCC2,.,.,17%,-1%,.,-8%
O=C1c2ccccc2C(=O)C12OC2c1ccc(Cl)cc1Cl (configuration not stated),-24,.,?,25µM*,-18%,-2%
COc1ccc(NC(=O)CN2C(=O)C(C)SC(C)C2=O)cc1 (configuration not stated),-14,-10,-3%[46.1 µM],-6%,-2%,0%
O=C1c2ccccc2N2C(=O)c3ccccc3[C@H]2N1c1ccccc1,-7,5,-13%[46.1 µM],-11%,-1%,15%[38.3 µM]
Fc1ccc(COc2ccc(Br)cc2CNCC2CCCO2)cc1 (configuration not stated),.,.,-53%,3%,.,12%
O=C(c1cc(-c2cccc(O)c2)on1)N1CCCCC1,?,9,-16%[46.1 µM],?,4.5µM*,19%[38.3 µM]
COc1ccccc1CNC(=O)c1cccc(C)c1[N+](=O)[O-],-15,-5,20%,-1%,18µM*,15%
CCCc1nnc(NC(=O)Cn2c(=O)sc3ccccc32)s1,?,3,5%[46.1 µM],?,.,.
O=C(c1ccc(N2CCCCCC2)c([N+](=O)[O-])c1)N1CCc2ccccc21,-7,.,-50%,?,-27%,17%
Cc1ccc(C(=O)CSc2nnc(-c3c[nH]c4ccccc34)o2)cc1,0,-4[1.84 µM],-21%[46.1 µM],5%,-10%,21%[38.3 µM]
COc1ccc(CNc2cc(-c3ccoc3)ncn2)c(OC)c1,.,.,.,25µM*,.,10%
CCc1ccc(NC(=O)CC2C(=O)N(c3cccc(C)c3)C(=O)N2C2CC2)cc1 (configuration not stated),.,.,-4%,11µM*,.,5%
CC(C)(C)c1ccc(CNc2cc(N3CCOCC3)ccc2[N+](=O)[O-])cc1,22,1,?,1.6µM*,.,.
CCCCC(NS(=O)(=O)c1ccc(OC)cc1)C(=O)O (configuration not stated),-100*,0,-9%[46.1 µM],?,-8%,-26%[38.3 µM]
COc1ccc(NS(=O)(=O)c2ccc(N3CCCC3)c(NC(=S)Nc3cccc(S(=O)(=O)N(C)C)c3)c2)cc1,?,.,4%,3.2µM*,3.2µM*,8%
COc1cccc2cc(C(=O)N3CCc4ccccc4C3)c(=O)oc12,?,6,-11%[46.1 µM],0%,7.9µM*,-3%[38.3 µM]
Cc1ccc(S(=O)(=O)NCCSc2nnnn2-c2ccccc2)cc1,?,-5,-20%,1µM*,-18%,2%
COc1ccc(/C=C(\C#N)C(N)=O)cc1OC,.,.,.,-7%[13.5 µM],-4%,2%
Cc1ccccc1NC(=O)CSc1nc2cc3c(cc2cc1C)CCC3,20,?,-9%[46.1 µM],1%,-8%,8%[38.3 µM]
SMILES,PNC inhibitor,IMPase cell inh,NPSR antag,ALDH1A1 block,HPGD inh,IMPase Li inh
Cc1ccc(CCNC(=O)C23CN(Cc4ccccc4)CC2C(c2ccc([N+](=O)[O-])cc2)=NO3)cc1 (configuration not stated),?,-2,?,14µM*,-14%,23%[38.3 µM]
C=CCNc1ncnc2c1cnn2-c1ccc(C)cc1C,6,-2,-10%[46.1 µM],0%,14µM*,21%[38.3 µM]
CCN1CCN(C(c2cccs2)C(C)NS(=O)(=O)c2ccccc2)CC1 (configuration not stated),.,.,0%,8%,.,5%
CN1CCN(C(=S)C(=O)Nc2ccc(Br)cc2)CC1,.,.,14%,7.9µM*,.,-3%
COc1ccc(-c2nc(-c3ccccc3)[nH]c(=O)c2C#N)cc1,-20,-6,-8%[46.1 µM],-1%,20µM*,1%[38.3 µM]
Cc1ccc(C)c(/C(O)=C2\C(=O)C(=O)N(Cc3cccnc3)C2c2cccnc2)c1 (configuration not stated),5,-24,-7%[46.1 µM],?,25µM*,7.1µM*
CCOC(=O)C(=O)Nc1nnc(CCc2ccccc2)s1,-100*,1,-1%[46.1 µM],-3%,-8%,-10%
Cn1nc(C(=O)NCc2ccc(F)cc2)c2ccccc2c1=O,6,6,-13%[46.1 µM],1%,-9%,-8%[38.3 µM]
Cc1cc(NC(=O)c2cc(-c3ccc(O)cc3)on2)no1,.,.,-5%,.,.,.
C=CCN1C(=O)CSc2ccc(C(=O)NCc3ccco3)cc21,12,6,-10%[46.1 µM],22µM*,-15%,5%[38.3 µM]
Cc1c(C(=O)N2CCCC2)nnn1-c1nonc1N,6,18,-6%[46.1 µM],25µM*,-30%,-6%
COC(=O)[C@@]1(Cc2ccccc2)[C@H]2c3cc(C(=O)N4CCCC4)n(Cc4ccc(OC)c(OC)c4)c3C[C@H]2CN1C(=O)c1ccccc1,.,.,.,-4%,-4%,16%
O=C(NCCCN1CCCC1=O)C1CCN(S(=O)(=O)N2CCOCC2)CC1,-84*,-3,-5%[46.1 µM],?,-10%,13%[38.3 µM]
C/C(CC(=O)NC12CC3CC(CC(C3)C1)C2)=N\NC(=O)Cc1cccs1,-26,.,6%,8.9µM*,-14%,0%
CC(C)CCNC(=O)CSc1nc2ccccc2s1,.,.,-5%,18µM*,.,6%
Cc1sc(-n2c(C)cc(/C=N/n3cnnc3)c2C)c(C#N)c1C,8,11,?,4µM*,.,.
COc1cc(/C=N/n2c(-c3ccccc3)n[nH]c2=S)cc(OC)c1O,.,.,34%,.,.,.
O=C(O)c1ccc(CSc2n[nH]c(-c3ccco3)n2)cc1,25,3,2%[46.1 µM],?,2.8µM*,1%[38.3 µM]
CCOC(=O)c1c(NC(=O)C2CCCO2)sc2c1CCC2 (configuration not stated),?,?,-5%[46.1 µM],22µM*,-19%,13%[38.3 µM]
